Assay outcomes from PubChem.
Sampled rows, rich in hits. Any-hit rate of the full collection: about 12%.
KCC2 mod = KCC2 cotransporter modulators, thallium flux, primary screen, cell-based, HEK293 KCC2, FluoZin-2 fluorescence, MLSMR; KCC2 cells, thallium flux FluoZin-2 fluorescence; B-score of Tl+ flux slope (higher = more flux/activation; lower = inhibition) at 10 µM; AID 1456, 2008; 190,000 tested, 2.2% active; Solute carrier family 12 member 5 (Homo sapiens), Q9H2X9;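 active means thallium flux slope and its plate-corrected score both differing from the plate sample mean at a set confidence after two filtering rounds, in either direction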;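 further: slope of fluorescence scaled to starting intensity during 10 to 20 s after thallium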
Target sequence (Q9H2X9 whole entry, looked up): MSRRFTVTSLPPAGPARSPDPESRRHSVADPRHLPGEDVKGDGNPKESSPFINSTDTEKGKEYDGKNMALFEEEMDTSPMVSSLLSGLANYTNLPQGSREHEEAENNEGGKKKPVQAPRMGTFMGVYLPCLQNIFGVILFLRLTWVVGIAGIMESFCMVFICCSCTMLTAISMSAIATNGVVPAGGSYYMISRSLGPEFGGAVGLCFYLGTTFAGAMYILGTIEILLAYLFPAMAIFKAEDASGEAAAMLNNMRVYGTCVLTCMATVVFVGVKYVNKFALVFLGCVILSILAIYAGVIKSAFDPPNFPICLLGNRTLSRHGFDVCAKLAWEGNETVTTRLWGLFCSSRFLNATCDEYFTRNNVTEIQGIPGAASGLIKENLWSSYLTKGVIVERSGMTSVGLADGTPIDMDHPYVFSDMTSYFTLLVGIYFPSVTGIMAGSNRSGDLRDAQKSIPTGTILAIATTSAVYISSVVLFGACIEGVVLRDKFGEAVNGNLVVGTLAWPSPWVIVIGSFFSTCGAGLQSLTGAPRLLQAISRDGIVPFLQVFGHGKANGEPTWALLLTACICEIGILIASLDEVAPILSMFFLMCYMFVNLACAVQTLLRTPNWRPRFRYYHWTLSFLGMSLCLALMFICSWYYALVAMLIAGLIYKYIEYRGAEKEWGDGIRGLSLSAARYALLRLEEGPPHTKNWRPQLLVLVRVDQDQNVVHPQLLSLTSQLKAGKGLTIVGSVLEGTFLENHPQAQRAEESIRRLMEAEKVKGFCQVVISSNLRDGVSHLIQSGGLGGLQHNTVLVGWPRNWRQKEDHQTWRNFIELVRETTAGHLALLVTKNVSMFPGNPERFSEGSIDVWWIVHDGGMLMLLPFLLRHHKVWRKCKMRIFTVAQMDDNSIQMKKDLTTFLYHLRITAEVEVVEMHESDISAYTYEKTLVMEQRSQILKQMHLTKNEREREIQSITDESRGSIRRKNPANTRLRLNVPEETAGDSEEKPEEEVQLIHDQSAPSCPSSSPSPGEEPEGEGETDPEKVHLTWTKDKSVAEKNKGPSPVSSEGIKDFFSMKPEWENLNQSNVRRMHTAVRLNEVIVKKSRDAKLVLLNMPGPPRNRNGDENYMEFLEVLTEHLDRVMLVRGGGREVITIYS
L major viab = Leishmania major promastigote growth inhibition, primary screen. Leishmania major promastigotes, resazurin fluorescence viability. inhibition, % at 10 µM. 200,000 tested, 9% active. AID 1063, 2008; in the data active means inhibition above about 50%;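 further: promastigotes grown with compound for 44 hours at 28 °C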
ROMK primary = ROMK potassium channel modulators, primary screen, cell-based, thallium flux, MLSMR library; ATP-sensitive inward rectifier potassium channel 1 (Homo sapiens), P48048; AID 1918, 2009; Tet-inducible ROMK, thallium flux fluorescence; actives lie on both sides; 130,000 tested, 2% active; B-score at 10 µM;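 active means signal ratio slope over the read window, or its plate-corrected B-score, at least 3 SD from the plate mean, either direction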;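 further: B-score of the F/F0 ratio slope over 7 to 12 s after thallium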
WT yeast gro inh = growth inhibition of WT strain, primary screen, mitochondrial fusion inhibitor project, WT and mutant strains, chemical genetic | mitochondrial fusion phenotypic screen | inhibition, % at 10 µM | 190,000 tested, 2.1% active | AID 1362, 2008; in the data active means inhibition above about 58%; tested in S. cerevisiae
Insulin prom inh = inhibitors of insulin promoter-driven GFP, primary screen, imaging, TRM-6 cells (human fetal islet line), eGFP reporter, cell count. reporter expression induced with tamoxifen. 130,000 tested, 0.9% active. inhibition, % at 2 µM;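 active means inhibition above the mean plus 3 SD, with well images judged a real hit on visual review, cut at about 60% in these data, passing the limit was not always enough; inconclusive means inhibition over the cutoff but images rejected on review; inactive means inhibition not above the cutoff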
Insulin prom up = insulin promoter activators in MIN6 cells, imaging, high-content screening, mouse beta cells; MIN6 insulin promoter-GFP reporter; hits give high values; z-score at 5 µM; 190,000 tested, 0.3% active;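 active means z-score above 3 at 5 µM with at least 500 cells counted in the well; inconclusive means wells under 500 cells, flagged as cytotoxic or low count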
Of the large screens only hits and unclear results are named; the others gave an inactive call.

O=C(NCc1cccnc1)c1csc2c1CCCC2	L major viab 51.5 (no result: ROMK primary)
c1coc(-c2nc3nc4ccccc4nc3n2-c2ccc3c(c2)OCCO3)c1	L major viab 83.7
CN1CCN(CCCN(Cc2cccs2)C(=S)Nc2ccc(Cl)cc2)CC1	none (no result: Insulin prom inh)
COc1ccc(-c2csc(Nc3ncccc3C)n2)cc1	WT yeast gro inh 76 (no result: ROMK primary, Insulin prom up)
CNC(=S)N1CCc2ccccc2C1	none (no result: ROMK primary)
S=C(c1c[nH]c2ccccc12)N1CCOCC1	none (no result: Insulin prom inh)
Cc1onc(-c2ccccc2)c1C(=O)NC(=S)NNC(=O)c1ccc(O)cc1	Insulin prom up inconclusive (no result: ROMK primary)
Cc1csc(SCC(=O)Nc2sc3c(c2C#N)CCC3)n1	L major viab 99 (no result: ROMK primary)
C=CCNc1nc(Nc2ccc(OC)cc2OC)nc(OCC)n1	none
COc1ccc(CCNC(=O)COc2ccc(-c3ccc(C)cc3)cc2)cc1OC	none (no result: KCC2 mod, ROMK primary)
Cn1c(-c2ccc(C(C)(C)C)cc2)n[nH]c1=S	KCC2 mod 3.9 (no result: ROMK primary)
CCC(CC)N=C1NS(=O)(=O)c2cc([N+](=O)[O-])ccc21	L major viab 99
Cc1ccc2nc(/N=C(\N)NC(=O)N3c4ccccc4Sc4ccccc43)nc(C)c2c1	none
CC(C)(C)NC(=O)c1ccc(COc2ccccc2Br)o1	L major viab 78 (no result: KCC2 mod, Insulin prom inh)
O=C(NN1C(=O)c2ccccc2C1=O)C1CC2CCC1C2 (stereo not drawn)	none
Cc1ccccc1NC(=O)C(=Cc1ccc(C(=O)O)cc1)C(=O)Nc1ccccc1C	none
Cc1ccc(S(=O)(=O)NCCC2(C(C)C)CCOC(C)(C)C2)cc1 (stereo not drawn)	L major viab 95.2
COc1ccc(CCNC(=O)C23CN(Cc4ccccc4)CC2C(c2ccc([N+](=O)[O-])cc2)=NO3)cc1 (stereo not drawn)	none (no result: ROMK primary)
COc1ccc2nc(NC(=O)CSc3nc4cccnc4n3C)sc2c1	none (no result: ROMK primary)
Cc1cccc(OCCCC(=O)Nc2ccc(N3CCCCC3)cc2)c1C	WT yeast gro inh 61 (no result: KCC2 mod, Insulin prom inh)
COc1cc2c(cc1OC)CN(Cc1cc(=O)oc3cc(C)c(Cl)cc13)CC2	L major viab 60
CC1CCCC(N2C(=O)NC(NC(=O)c3ccco3)(C(F)(F)F)C2=O)C1C (stereo not drawn)	L major viab 56 (no result: KCC2 mod, Insulin prom inh)
NC(=O)C1CCN(C2=C(NS(=O)(=O)c3ccccc3)C(=O)c3ccccc3C2=O)CC1	none (no result: L major viab, ROMK primary, WT yeast gro inh, Insulin prom inh)
O=C(CN1CCC(N2CCCCC2)CC1)N1CCCc2ccccc21	L major viab 64
Cc1cccc(NC(=O)CN(C)S(=O)(=O)c2cccs2)c1	none
CCCCNC(=S)NCc1ccc2[nH]c3c(c2c1)CCCC3	WT yeast gro inh 68.9
CCN=C1SC(CC(=O)Nc2ccc(N3CCOCC3)cc2)C(=O)N1CC (stereo not drawn)	none (no result: KCC2 mod)
CCOC(=O)c1ccc(NC(=O)COc2ccc(CNCCO)cc2OCC)cc1	none (no result: Insulin prom inh)
Cc1cc(=S)[nH]c(=S)[nH]1	none (no result: L major viab, ROMK primary, WT yeast gro inh, Insulin prom inh)
O=C(Nc1ccc(N2CCCCCC2)cc1)c1ccccc1Cl	L major viab 57 (no result: ROMK primary, Insulin prom inh, Insulin prom up)
CCC(=O)Nc1nc2c(c(=O)[nH]1)CCCC2	none (no result: Insulin prom inh)
O=C1c2cccnc2C(O)N1Cc1ccccc1 (stereo not drawn)	none (no result: ROMK primary, Insulin prom inh)
COc1ccccc1C(=O)Nc1c(C)n(C)n(-c2ccccc2)c1=O	none (no result: ROMK primary, Insulin prom inh)
Cc1noc(C)c1CN1C(=O)NC2(CCCCCCC2)C1=O	L major viab 100
COc1ccccc1C(=O)ON=C1c2ccccc2-c2ccccc21	L major viab 51
O=C(CN1C2=NCCCN2c2ccccc21)c1cccc(Br)c1	L major viab 94.4
COc1ccc(/C=C2/S/C(=N/S(=O)(=O)Cc3ccccc3)NC2=O)cc1OC	none (no result: L major viab, ROMK primary, WT yeast gro inh, Insulin prom inh)
CCn1c(SCc2ccccc2)nnc1C1CCN(S(=O)(=O)c2ccc(OC)cc2)CC1	L major viab 91 (no result: KCC2 mod, ROMK primary, Insulin prom up)
CN1CCN(c2cc3c(c4c2[nH]c2ccccc24)C(=O)CC(C)(C)C3)CC1	L major viab 95.0 (no result: KCC2 mod, ROMK primary, Insulin prom inh)
O=Cc1ccc(N2CCCC2)c([N+](=O)[O-])c1	none
CCO[C@H]1OC(C(=O)Nc2ccccc2)=C[C@@H](c2ccc(C(F)(F)F)cc2)[C@@H]1CCCO	WT yeast gro inh 74.7 (no result: ROMK primary, Insulin prom inh)
O=c1c(Cl)c(Cl)cnn1-c1ccccc1	L major viab 90 (no result: ROMK primary)
Cc1cc(C(=O)Nc2sc3c(c2C#N)CCCC3)no1	KCC2 mod 3.7, ROMK primary 3.6 (no result: Insulin prom inh, Insulin prom up)
COC(=O)c1cc2ccsc2n1CC(=O)NCC1CCCO1 (stereo not drawn)	none (no result: KCC2 mod, Insulin prom inh)
O=C(CN1C(=O)NC2(CCCCC2)C1=O)N1CCc2ccccc2C1	none (no result: Insulin prom inh)
Cc1cc(Cl)c(OCCCN(C)C)c(Br)c1	L major viab 78.7 (no result: ROMK primary)
Cc1ccccc1N(CC(=O)NC(C)(C)C)C(=O)CS(=O)CC(=O)Nc1ccc2c(c1)OCO2 (stereo not drawn)	none (no result: KCC2 mod, Insulin prom up)
Cc1ccc(Nc2nc(CSc3nnc(-c4cccnc4)n3-c3ccccc3C)cs2)cc1	L major viab 97
CCNCc1cc(OCC)c(OCC(=O)NCCc2ccccc2)cc1Cl	L major viab 99 (no result: KCC2 mod, ROMK primary, Insulin prom inh)
COC(=O)c1c(SCC(=O)Nc2ccc(C)cc2)nc(=O)[nH]c1C	none (no result: ROMK primary)
Cc1noc(NS(=O)(=O)c2ccc(NC(=O)CSc3nnc4c(n3)[nH]c3ccccc34)cc2)c1C	L major viab 57 (no result: ROMK primary)
Cc1ccccc1NC(=O)COC(=O)CCSc1ccccc1	none
O=C(CCSc1nc2ccccc2s1)N/N=C/c1c(O)ccc2ccccc12	L major viab 58 (no result: ROMK primary)
Cc1ccc(O)c(C(=O)c2cnc3c(c2)c(-c2ccc(F)cc2)c(C#N)c(=O)n3C)c1	L major viab 52.3 (no result: Insulin prom inh)
O=C(Nc1ccc(N2CCCC2)c(S(=O)(=O)Nc2cccc(C(F)(F)F)c2)c1)c1cccs1	L major viab 91.5 (no result: ROMK primary)
CN1CCN(C(=O)CSc2nc(-c3cccs3)ccc2C#N)CC1	L major viab 95 (no result: Insulin prom up)
O=C(C[n+]1cc(-c2ccc(F)cc2)n2c1CCC2)N1c2ccccc2Sc2ccccc21	L major viab 90.9
COc1cc(-c2nc(-c3ccccc3)c(-c3cccs3)[nH]2)cc(OC)c1OC	L major viab 90 (no result: KCC2 mod, Insulin prom inh)
O=C(/C=C1\NC2(CCCC2)Cc2ccccc21)C(=O)N/N=C/c1ccc(O)c(O)c1	L major viab 62.2
COCC(=O)OCC(=O)Nc1cc(C)c(C)cc1[N+](=O)[O-]	L major viab 54.7
COc1ccc(NC(=O)CSc2nc3ccccc3cc2Cc2ccccc2)cc1	none (no result: KCC2 mod, ROMK primary, Insulin prom up)
CCN(CC)CC#CCC(O)(c1ccccc1)c1ccccc1	L major viab 77
